Holding throughout (assay): NCI-60 one-dose screen, 48 h (100 = growth as untreated, 0 = no growth, -100 = all killed)
Holding throughout (details): 10 µM

The test system of assay [1] is NCI-H23 lung.
Assay [2] deals with NCI-H226 lung.
In assay [3] the test system is NCI-H322M lung.
The test system of assay [4] is HOP-62 NSCLC.
Assay [5] has as its system HOP-92 NSCLC.
Assay [6] deals with NCI-H522 lung.
Assay [7] relates to A549/ATCC NSCLC.
The test system of assay [8] is 786-0 renal.
Assay [9] concerns COLO 205 colon.
The subject of assay [10] is DU-145 prostate.
For assay [11], the system named is K-562 leukemia.
Assay [12] concerns MALME-3M melanoma.
Assay [13] relates to MDA-MB-231 breast.
Assay [14] concerns RXF 393 renal.
In assay [15] the test system is SF-268 CNS.
Assay [16] deals with SF-295 CNS.
The test system of assay [17] is SF-539 CNS.
Assay [18] has as its system UACC-257 melanoma.
Assay [19] has as its system M14 melanoma.
Assay [20] relates to NCI-H460 lung.

The panel holds about 83,000 compounds, 20% with a hit somewhere; the sample as a whole holds those more often.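 Each cell line was grown in a 96-well plate and treated with one concentration of compound for 48 hours. Values below 10 were considered active.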 Values without a mark were called inactive. Calls of active or inactive are those of the source.

Regarding `Cc1ccc(CSc2nc(-c3ccc(F)cc3)c(C#N)c(=O)[nH]2)cc1`, the growth in [1] was 103%; in assay [2] it was 99.1%; in [3], 98.6%; in [4], 102%; in assay [5] it was 96.7%; in assay [6], 87.1%. In addition, the growth in assay [7] was 89.8%; in assay [8], 100%; in assay [9] it was 131%; in assay [10], 101%; in assay [11], 91.1%; in assay [12], 117%. The growth is 104% in assay [13]; 95.1% in [14]; 101% in [15]; 95.6% in assay [16]; 101% in [17]; 102% in assay [18]. Moreover, in [19], the growth was 116%.
Consider `Cc1ccc(NC(=O)NCn2c(=O)[nH]c3ccccc3c2=O)cc1`, for which the growth in assay [1] is 53.2%; in [2] it was 22.5%; in [3], 89.1%; in [4], 44.8%; in assay [20] it was 64.7%; in assay [6], 73.7%. In addition, the growth in assay [7] is 81.1%; in assay [8] it was 50.7%; in assay [9], 115%; in [10], 89%; in assay [12] it was 79.3%; in [13], 40.7%. The growth was 30.3% in assay [14]; 64.3% in assay [15]; 95% in assay [16]; 58.2% in [17]; 94.5% in assay [18]; 79.2% in [19].
As for `COc1ccc(-c2cc(-c3cc(C(=O)c4ccccc4)n4ccc(C)cc34)nc(N)c2C#N)cc1`, the growth in assay [1] was 55%; in assay [2], 36.4%; in assay [3] it was 83.7%; in assay [4], 29.7%; in assay [20] it was 44.5%; in assay [6], 71.5%. The growth in assay [7] was 79.9%; in assay [8], 13.5%; in assay [10], 77.9%; in assay [11], 88.3%; in assay [12], 50.8%; in [13], 34.4%. Also, the growth in assay [15] was 41.2%; in assay [16], 45.2%; in [17], 7.52% (active); in [18], 84.4%; in [19], 79.8%.
As to `O=C1CCC(N2Cc3cc(NC(=O)COc4ccccc4)ccc3C2=O)C(=O)N1` (configuration not stated), the growth was 101% in assay [1]; 48.1% in assay [2]; 80.3% in [3]; 65.7% in assay [4]; 113% in assay [20]; 91% in assay [6]. The growth is 85% in assay [7]; 71.8% in assay [8]; 74.6% in assay [9]; 111% in [10]; 93.6% in assay [11]; 19.2% in assay [12]. Moreover, the growth in [13] was 25.1%; in assay [15], 87.3%; in [16], 71.5%; in assay [17], 78.4%; in assay [18] it was 110%; in assay [19], 56.3%.
In the case of `O=C(CS(=O)(=O)c1oc(-c2ccc(Cl)cc2)nc1S(=O)(=O)c1ccccc1)N1CCCC1`, the growth in assay [1] is 17.1%; in assay [2], 71.9%; in assay [3] it was 83.9%; in [4], 93.5%; in assay [20], 73.3%; in assay [6] it was -89.3% (active). Also, the growth is 79.1% in assay [7]; -44.3% (active) in assay [8]; -100% (active) in assay [10]; -99.2% (active) in [12]; -88.3% (active) in [13]; -97.8% (active) in [14]. Also, the growth in [15] is 74.5%; in [16], 80.8%; in assay [17] it was -78.6% (active); in assay [18], -77.8% (active); in [19] it was -31.5% (active).
For the compound `CCOC(=O)C1=C(N)N(c2ccccc2)C2=C(C(=O)CC(C)(C)C2)C1c1ccccc1OC` (configuration not stated), the growth in assay [1] is 98.3%; in assay [2], 101%; in [3] it was 94%; in assay [4], 102%; in assay [20], 115%; in assay [6], 95.3%. For the same compound, the growth is 103% in assay [7]; 97.7% in [8]; 128% in assay [9]; 99.6% in assay [10]; 97.2% in [11]; 91.3% in assay [12]. The growth in assay [13] is 92.5%; in assay [15], 114%; in [16] it was 89.2%; in [17], 92.6%; in [18] it was 107%; in assay [19], 111%.
Regarding `Cc1cccc2cc(-c3cc(-c4ccccc4)nc(=S)[nH]3)c(Cl)nc12`, the growth in [1] is 82.2%; in assay [2] it was 90.5%; in assay [3], 90.2%; in [4] it was 97.4%; in assay [20], 101%; in assay [7] it was 95.9%. Moreover, the growth in assay [8] is 97.7%; in assay [9], 123%; in assay [10], 104%; in assay [11], 38%; in [12], 61%; in [14], 78.9%. Further, the growth in assay [15] is 112%; in assay [16] it was 64.7%; in assay [17] it was 82.1%; in [18], 77.8%; in assay [19] it was 33.3%.
Consider `O=c1c2ccccc2nc(COc2ccccc2)n1/N=C/c1ccc(N2CCOCC2)cc1`, for which the growth is 59.2% in assay [1]; 37.9% in assay [2]; 66.6% in [3]; 18.4% in assay [4]; 66.2% in assay [20]; 33.6% in assay [6]. Moreover, the growth in assay [7] is 73.7%; in assay [8] it was 45.5%; in assay [9] it was 80.8%; in assay [10], 77.5%; in [11] it was 103%; in assay [12], 56.8%. In addition, the growth in assay [13] is 26%; in assay [15], 26.4%; in assay [16] it was 69.8%; in [17], 34.1%; in assay [18] it was 95.7%; in [19], 93.9%.

(Values after PubChem BioAssay (NCI).)
